{"source": "PubChem BioAssay AID624354", "about": "(Sanford-Burnham Center for Chemical Genomics, 2012)", "note": "The whole screen tested about 360,000 compounds, of which about 3,800 (1.1%) were called active.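 Rule for the calls: active = compounds causing at least 50% loss of cell viability in the single-dose screen, relative to plate controls; inactive = the rest.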 The list comes from a sample in which actives are over-represented; it also holds similar structures and randomly drawn compounds.", "data": [{"assay": "TRAIL-exposed caspase-8 expressing cell killing – NB7+C8 cells, ATPlite luminescence, TRAIL sensitizer project, primary screen (AID 624354)", "conditions": "at 10 µM, hits give high values", "values": [{"compound": "COc1ccc(COC[C@H](CC(C)C)N2CCN(C(=O)c3cccc(C(F)(F)F)c3)CCC2=O)cc1", "inhibition (viability loss, TRAIL sensitization)": "-6.73% (inactive)"}, {"compound": "COc1ccc(Cl)cc1NC(=O)CN(C)C(=O)c1cn(-c2ccccc2)nc1-c1cccs1", "inhibition (viability loss, TRAIL sensitization)": "21.4% (inactive)"}, {"compound": "Cc1ccc(CN2CC(N3CCC(Cc4ccccc4)CC3)CS2(=O)=O)cc1", "note": "(centres undefined)", "inhibition (viability loss, TRAIL sensitization)": "-13.4% (inactive)"}, {"compound": "OC(CNCc1ccc(Cl)c(Cl)c1)c1ccccc1", "note": "(centres undefined)", "inhibition (viability loss, TRAIL sensitization)": "1.28% (inactive)"}, {"compound": "COc1ccc(-c2cn3ccsc3n2)cc1", "inhibition (viability loss, TRAIL sensitization)": "54.1% (active)"}, {"compound": "CNC(=S)N1CCC(NC(=O)C(Cc2ccc(F)cc2)NC(C)=O)CC1", "note": "(centres undefined)", "inhibition (viability loss, TRAIL sensitization)": "-1.63% (inactive)"}, {"compound": "COc1cccc(-c2nc3cc(C)ccc3o2)c1", "inhibition (viability loss, TRAIL sensitization)": "52.6% (active)"}, {"compound": "CC1CN(S(=O)(=O)c2ccccc2)C(C)CN1S(=O)(=O)c1ccccc1", "note": "(centres undefined)", "inhibition (viability loss, TRAIL sensitization)": "7.64% (inactive)"}, {"compound": "ClC1(Cl)CC1CSc1ncn[nH]1", "note": "(centres undefined)", "inhibition (viability loss, TRAIL sensitization)": "-13.6% (inactive)"}, {"compound": "CC(OC(=O)CNC(=O)c1ccco1)C(=O)Nc1ccc(Cl)cn1", "note": "(centres undefined)", "inhibition (viability loss, TRAIL sensitization)": "8.79% (inactive)"}, {"compound": "COc1cccc(/C=N/Nc2cc(C)nc(-c3ccccc3O)n2)c1O", "inhibition (viability loss, TRAIL sensitization)": "56.9% (active)"}, {"compound": "O=C(NNS(=O)(=O)c1ccccc1)c1cnn(-c2ccc(Cl)cc2)c1C(F)(F)F", "inhibition (viability loss, TRAIL sensitization)": "18.4% (inactive)"}, {"compound": "Cc1ccc(S(=O)(=O)N(CC(=O)Nc2cccc([N+](=O)[O-])c2)Cc2ccc(Cl)cc2)cc1", "inhibition (viability loss, TRAIL sensitization)": "4.71% (inactive)"}, {"compound": "CCOc1ccccc1-n1c(SCC(=O)N2CCCC2)nnc1-c1ccoc1C", "inhibition (viability loss, TRAIL sensitization)": "2.53% (inactive)"}, {"compound": "Cc1nn(CC(=O)NCCc2ccccc2)c(=O)c2cc3occc3n12", "inhibition (viability loss, TRAIL sensitization)": "-1.06% (inactive)"}, {"compound": "Cc1cn([C@H]2C[C@H](O)[C@@H](CNC(=O)[C@H](N)Cc3cccnc3)O2)c(=O)[nH]c1=O", "inhibition (viability loss, TRAIL sensitization)": "-0.759% (inactive)"}, {"compound": "CCc1ccc2oc(-c3ccc(N)cc3)nc2c1", "inhibition (viability loss, TRAIL sensitization)": "74.9% (active)"}, {"compound": "CCOC(=O)c1c(C)oc(C)c(C(=O)OCC)c1=O", "inhibition (viability loss, TRAIL sensitization)": "-19.5% (inactive)"}, {"compound": "O=C(Nc1nnc(Cc2ccc(Cl)cc2)s1)c1ccncc1", "inhibition (viability loss, TRAIL sensitization)": "-4.66% (inactive)"}, {"compound": "Clc1ccc(COn2c(-c3ccc(Cl)cc3Cl)nc3ncccc32)cc1", "inhibition (viability loss, TRAIL sensitization)": "7.77% (inactive)"}, {"compound": "COc1ccc(-n2cnc3cc(NCc4ccco4)ccc32)cc1", "inhibition (viability loss, TRAIL sensitization)": "16.5% (inactive)"}, {"compound": "COc1cc(NC(=O)Nc2ccc(C)cc2)cc([N+](=O)[O-])c1", "inhibition (viability loss, TRAIL sensitization)": "3.5% (inactive)"}, {"compound": "COc1cccc(NC(=O)CN(C)C(C)C(=O)Nc2ccc(C#N)cc2)c1", "note": "(centres undefined)", "inhibition (viability loss, TRAIL sensitization)": "-8.39% (inactive)"}, {"compound": "C(=N\\Nc1ccc2ccccc2n1)/c1ccc2c(c1)OCO2", "inhibition (viability loss, TRAIL sensitization)": "62.1% (active)"}, {"compound": "CC(=O)Nc1ccc(C(=O)/C=C/c2ccc[nH]2)cc1", "inhibition (viability loss, TRAIL sensitization)": "1.89% (inactive)"}, {"compound": "Cc1ccc(NC(=O)CCCNC(=O)c2ccc(Cl)cc2)cc1S(=O)(=O)N1CCOCC1", "inhibition (viability loss, TRAIL sensitization)": "3.06% (inactive)"}, {"compound": "O=C(N/N=C/c1ccccc1O)/C(=C/c1ccccc1)CCO", "inhibition (viability loss, TRAIL sensitization)": "51.4% (active)"}, {"compound": "CCC1Oc2ccccc2N(CC(=O)NCCCN2CCN(CC)CC2)C1=O", "note": "(centres undefined)", "inhibition (viability loss, TRAIL sensitization)": "-10.7% (inactive)"}, {"compound": "CCCCC(=O)Nc1ccc2c(c1)C(=O)NC2=O", "inhibition (viability loss, TRAIL sensitization)": "8.86% (inactive)"}, {"compound": "COc1cc(NC(=O)c2[nH]cnc2C(N)=O)cc(C(=O)Nc2cccc(C(F)(F)F)c2)c1", "inhibition (viability loss, TRAIL sensitization)": "86% (active)"}, {"compound": "O=C(O)c1cc(S(=O)(=O)N(Cc2ccccc2)c2ccccc2)ccc1Cl", "inhibition (viability loss, TRAIL sensitization)": "-9.38% (inactive)"}, {"compound": "Cc1cccc(C)c1NC(=O)C(c1cccc2ccccc12)n1c(=O)c(-c2ccco2)nc2ccccc21", "note": "(centres undefined)", "inhibition (viability loss, TRAIL sensitization)": "-6.27% (inactive)"}, {"compound": "C#Cc1ccc(NC(=O)C2(C)CCN2C(=O)Cc2ccc(-c3ccccc3)cc2)cc1", "note": "(centres undefined)", "inhibition (viability loss, TRAIL sensitization)": "73.3% (active)"}, {"compound": "Cc1sc2ncn(CC(=O)NCCCC(=O)N3CCN(c4ccccc4F)CC3)c(=O)c2c1C", "inhibition (viability loss, TRAIL sensitization)": "19.6% (inactive)"}, {"compound": "COC(=O)N(NC(=O)C(O)(C(C)C)C(C)C)c1ccccc1", "inhibition (viability loss, TRAIL sensitization)": "21.8% (inactive)"}, {"compound": "O=C(CSC(=S)N1CCCCC1)c1c(F)cccc1F", "inhibition (viability loss, TRAIL sensitization)": "3.44% (inactive)"}, {"compound": "COc1cc(Nc2nc3ccc(Cl)cc3n3cnnc23)cc(OC)c1OC", "inhibition (viability loss, TRAIL sensitization)": "6.53% (inactive)"}, {"compound": "CNc1cncc(-c2cccc(C(=O)N3CCOCC3)c2)n1", "inhibition (viability loss, TRAIL sensitization)": "-18.4% (inactive)"}, {"compound": "Nc1cc(C(F)(F)F)ccc1N1CCOCC1", "inhibition (viability loss, TRAIL sensitization)": "-31.5% (inactive)"}, {"compound": "Cc1ccc(N2C(=O)C3C(c4ccccc4)(C2=O)C3(c2ccccc2)c2ccccc2)cc1", "note": "(centres undefined)", "inhibition (viability loss, TRAIL sensitization)": "11.6% (inactive)"}, {"compound": "N#Cc1ccc(OCc2nnc(-c3ccc([N+](=O)[O-])cc3)o2)cc1", "inhibition (viability loss, TRAIL sensitization)": "-1.32% (inactive)"}, {"compound": "CN(C(=O)CSc1nnc(-c2ccc3c(c2)OCO3)o1)C1CCS(=O)(=O)C1", "note": "(centres undefined)", "inhibition (viability loss, TRAIL sensitization)": "-7.74% (inactive)"}, {"compound": "Cc1ccc(NC(=O)c2oc3ccccc3c2C)c([N+](=O)[O-])c1", "inhibition (viability loss, TRAIL sensitization)": "3.18% (inactive)"}, {"compound": "Cc1ccc(C(=O)Nc2ccn(C)n2)cc1", "inhibition (viability loss, TRAIL sensitization)": "14.4% (inactive)"}, {"compound": "COc1cc(/C=C2\\Oc3ccc(C#Cc4ccc(O)cc4)cc3C2=O)cc(OC)c1", "inhibition (viability loss, TRAIL sensitization)": "64.7% (active)"}, {"compound": "Cc1ccc(-c2cn3cc(C)ccc3n2)cc1", "inhibition (viability loss, TRAIL sensitization)": "87.8% (active)"}, {"compound": "C=CC(COCc1ccccc1)N(CC(=O)OC)S(=O)(=O)c1cc(Br)ccc1OC", "note": "(centres undefined)", "inhibition (viability loss, TRAIL sensitization)": "2.56% (inactive)"}, {"compound": "Cn1c(NCc2cccnc2)nc2cc(-c3ccc(F)cc3)sc2c1=O", "inhibition (viability loss, TRAIL sensitization)": "12.2% (inactive)"}, {"compound": "Cc1cc(C)n(C(=O)CCNC(=O)c2ccccc2Cl)n1", "inhibition (viability loss, TRAIL sensitization)": "4.1% (inactive)"}, {"compound": "CCSCc1nc(N)nc(NCCc2ccccc2)n1", "inhibition (viability loss, TRAIL sensitization)": "-10.6% (inactive)"}, {"compound": "Cc1cccc(CS(=O)(=O)c2ncc(Cl)c(C(=O)Nc3ccc(F)cc3)n2)c1", "inhibition (viability loss, TRAIL sensitization)": "36% (inactive)"}, {"compound": "CC1CCN(C(=O)C2CCN(S(=O)(=O)N3CCC4(CC3)OCCO4)CC2)CC1", "inhibition (viability loss, TRAIL sensitization)": "-3.06% (inactive)"}, {"compound": "COc1ccc(C2SCCN2S(=O)(=O)c2ccccc2)cc1OC", "note": "(centres undefined)", "inhibition (viability loss, TRAIL sensitization)": "0.617% (inactive)"}, {"compound": "COc1ccc(CN2C[C@H]3CON(C)[C@H]3C[C@H]2c2ccc(-c3cccc(F)c3)cc2)cc1", "inhibition (viability loss, TRAIL sensitization)": "17% (inactive)"}, {"compound": "Cc1cc(C)cc(OCc2nnc(SCC(=O)OC3CCCCC3)o2)c1", "inhibition (viability loss, TRAIL sensitization)": "-14.3% (inactive)"}, {"compound": "O=C(NCc1ccccc1)C(c1ccc(F)cc1)N1CCN(C(=O)C2CCCO2)CC1", "note": "(centres undefined)", "inhibition (viability loss, TRAIL sensitization)": "3.33% (inactive)"}, {"compound": "CC(C)(C)Oc1ccccc1Nc1nc(NCCO)nc(N2CCCC2)n1", "inhibition (viability loss, TRAIL sensitization)": "-17.8% (inactive)"}, {"compound": "Cc1cc(OC(=O)c2ccccc2Cl)ccc1N1C(=O)CCC1=O", "inhibition (viability loss, TRAIL sensitization)": "7.7% (inactive)"}, {"compound": "CC(=O)OCC(C)n1c(=O)c2ccccc2n1C(C)=O", "note": "(centres undefined)", "inhibition (viability loss, TRAIL sensitization)": "-3.49% (inactive)"}]}]}
